{"source": "PubChem BioAssay AID2284123", "about": "(EPA ToxCast)", "note": "Active and inactive are the calls of the source. Rule for the calls: active = hit-call score of the fitted dose curve at least 0.9, where 1 is the maximum; inactive = score below 0.9.", "data": [{"target": "human PDE10A2 Phosphodiesterase, PDE10A (gene 10846) (UniProt Q9Y233)", "sequence (Q9Y233 whole entry, looked up)": "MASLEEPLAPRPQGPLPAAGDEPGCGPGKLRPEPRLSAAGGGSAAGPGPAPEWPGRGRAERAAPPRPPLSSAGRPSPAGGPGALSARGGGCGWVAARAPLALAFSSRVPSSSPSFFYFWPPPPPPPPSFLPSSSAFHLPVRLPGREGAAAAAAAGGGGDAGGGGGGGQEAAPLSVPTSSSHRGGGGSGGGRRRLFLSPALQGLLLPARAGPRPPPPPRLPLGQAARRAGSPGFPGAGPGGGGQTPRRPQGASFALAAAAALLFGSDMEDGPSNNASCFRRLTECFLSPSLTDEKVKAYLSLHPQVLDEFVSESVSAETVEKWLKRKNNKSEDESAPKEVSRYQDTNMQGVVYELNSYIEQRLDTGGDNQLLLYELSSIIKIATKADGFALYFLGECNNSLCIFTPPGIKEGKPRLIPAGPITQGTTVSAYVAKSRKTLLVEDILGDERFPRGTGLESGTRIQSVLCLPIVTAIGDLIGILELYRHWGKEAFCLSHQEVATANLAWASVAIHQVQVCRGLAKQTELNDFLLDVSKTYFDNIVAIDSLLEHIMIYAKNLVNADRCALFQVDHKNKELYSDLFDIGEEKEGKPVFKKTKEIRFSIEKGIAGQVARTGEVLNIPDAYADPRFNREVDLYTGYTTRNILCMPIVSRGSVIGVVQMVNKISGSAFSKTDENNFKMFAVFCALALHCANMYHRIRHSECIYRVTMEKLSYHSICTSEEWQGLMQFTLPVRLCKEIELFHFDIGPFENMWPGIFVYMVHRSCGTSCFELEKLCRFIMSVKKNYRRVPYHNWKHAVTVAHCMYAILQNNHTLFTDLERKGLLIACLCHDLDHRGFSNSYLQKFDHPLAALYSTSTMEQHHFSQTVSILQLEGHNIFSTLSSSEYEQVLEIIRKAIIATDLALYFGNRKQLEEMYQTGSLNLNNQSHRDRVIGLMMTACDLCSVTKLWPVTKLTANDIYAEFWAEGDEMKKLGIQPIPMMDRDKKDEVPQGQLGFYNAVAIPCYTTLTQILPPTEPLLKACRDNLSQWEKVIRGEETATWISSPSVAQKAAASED", "test": "ERF_FR_ENZ_hPDE10A: Eurofins (ERF) Enzymatic LeadHunter Assay for human PDE10A2 Phosphodiesterase", "protocol": "ERF_FR_ENZ_hPDE10A is a biochemical, single-readout assay that uses extracted gene-proteins in a cell-free assay. Measurements were taken 0.33 hour after chemical dosing in a 96-well plate. See PDE10A2 Human Phosphodiesterase Enzymatic Assay, Cerep.ERF_FR_ENZ_hPDE10A is an assay component calculated from the ERF_FR_ENZ_hPDE10A assay. It is designed to measure enzyme activity using a type of enzyme reporter as detected by scintillation counting with radiometry technology.Data from the assay component ERF_FR_ENZ_hPDE10A was analyzed at the assay endpoint, ERF_FR_ENZ_hPDE10A, in the positive analysis fitting direction relative to DMSO as the negative control and baseline of activity. Using a type of enzyme reporter, loss-of-signal activity can be used to understand changes in enzymatic activity as they relate to gene PDE10A. To generalize the intended target to other relatable targets, this assay endpoint is annotated to the phosphodiesterase intended target family, where the subfamily is cyclic nucleotide signaling.\nHuman cells are incubated for 20 minutes at room temprature with [3H]cAMP + cAMP (0.2uM) as sunstrate and Papaverine as control inhibitor. Test Sample Requirements: Minimum for 1) Screen: 60 ul of 10 mM stock -OR- 1 mg (pre-weighed) for 10 uM final testing. 2) Dose Response: 90 ul of 10 mM stock -OR- 1 mg (pre-weighed) for a top concentration at 10 uM.", "values": [{"smiles": "O=C(/C=C/c1ccc(O)cc1)CC(=O)/C=C/c1ccc(O)cc1", "AC50": "295 nM (active)"}]}]}
